Hits are enriched below; roughly 19% of the tested compounds scored in any of these assays.
DT40 TDP1 CPT – DT40-hTDP1 cell growth loss with CPT; chicken DT40 Tdp1-/-;hTDP1 cells + 20 nM CPT, ATP luminescence, 48 h; AID 686979; Potency, µM (top dose mostly 46.2 µM), for inactives: at the highest dose activity change, negative = growth inhibition, actives largely listed as inhibitors; 420,000 tested, 12% active; note: potency is the fitted concentration of half-maximal effect; % is set by controls: 0 for no effect and ±100 for the full control effect; nearly all actives have a fitted effect of over 55% in size
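Cell growth measured by CellTiter-Glo luminescence after a minimum 48 h, 37 C compound exposure with 20 nM CPT in Tdp1-knockout DT40 cells stably expressing hTDP1, seeded 400/well; qHTS titration format.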
HepG2 tox – counter-screen for TGF-b inhibitors: cytotoxicity in HepG2 cells; Potency, µM (highest dose often 46.1 µM), inactives show top-dose activity change, negative = cytotoxicity, actives largely listed as cytotoxic; HepG2 CAGA-GFP viability, ATP luminescence, 18 h; 410,000 tested, 0.76% active; note: potency is the fitted concentration of half-maximal effect
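HepG2 CAGA-GFP cells (1000/well, DMEM with 1% FBS) received compound, then TGF-beta at 500 pg/mL final, and were incubated 18 hours at 37 degrees C. Viability was read by CellTiter-Glo luminescence. Media-only wells were set as complete cell-killing and DMSO as no toxicity.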
TGFb SMAD3 inh – TGF-b pathway inhibition. Potency, µM (top dose mostly 46.1 µM), for inactives: at the highest dose activity, negative = inhibition, usual class: inhibitors. AID 588855. 410,000 tested, 1.2% active. HepG2 CAGA-GFP TGF-b/SMAD3 reporter, GFP fluorescence, 18 h; TGF-beta stimulated, 500 pg/mL final; note: potency is the fitted concentration of half-maximal effect; % is set by controls: 0 for no effect and ±100 for the full control effect; nearly all actives have a fitted effect of over 65% in size
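TGF-beta reporter screen: HEPG2 CAGA-GFP, 1% FBS, 500 pg/mL TGF-beta final, 18 h; per-cell GFP summed per well; curves fitted and categorized by class.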
IL-1B inflam inh – inhibitors of inflammasome signaling (IL-1 beta secretion) | THP-1 LPS/ATP IL-1B secretion, AlphaLISA, 16 h; stronger effect = lower value | activity change, % at 57.5 µM | 360,000 tested, 4.7% active | AID 743279; in the data active = activity change below about -50%; inconclusive = mostly about -30% to -49%; note: % is set by controls: 0 for no effect and ±100 for the full control effect
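Secreted IL-1B measured by AlphaLISA bead assay after 16 h compound exposure of THP-1 cells; compounds (final up to 57.5 uM) added 1 h before LPS (250 ng/mL) and ATP (1.25 mM) stimulation; lower signal means less secretion.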
TDP1 block – inhibitors of human tyrosyl-DNA phosphodiesterase TDP1 | recombinant TDP1, AlphaScreen DNA substrate cleavage | Potency, µM (highest dose often 130 µM), for inactives: at the highest dose activity change, negative = inhibition, usual class: inhibitors | AID 485290 | 350,000 tested, 0.28% active; note: potency is the fitted concentration of half-maximal effect; % is set by controls: 0 for no effect and ±100 for the full control effect; nearly all actives have a fitted effect of over 40% in size
Target sequence (Q9NUW8 whole entry, looked up): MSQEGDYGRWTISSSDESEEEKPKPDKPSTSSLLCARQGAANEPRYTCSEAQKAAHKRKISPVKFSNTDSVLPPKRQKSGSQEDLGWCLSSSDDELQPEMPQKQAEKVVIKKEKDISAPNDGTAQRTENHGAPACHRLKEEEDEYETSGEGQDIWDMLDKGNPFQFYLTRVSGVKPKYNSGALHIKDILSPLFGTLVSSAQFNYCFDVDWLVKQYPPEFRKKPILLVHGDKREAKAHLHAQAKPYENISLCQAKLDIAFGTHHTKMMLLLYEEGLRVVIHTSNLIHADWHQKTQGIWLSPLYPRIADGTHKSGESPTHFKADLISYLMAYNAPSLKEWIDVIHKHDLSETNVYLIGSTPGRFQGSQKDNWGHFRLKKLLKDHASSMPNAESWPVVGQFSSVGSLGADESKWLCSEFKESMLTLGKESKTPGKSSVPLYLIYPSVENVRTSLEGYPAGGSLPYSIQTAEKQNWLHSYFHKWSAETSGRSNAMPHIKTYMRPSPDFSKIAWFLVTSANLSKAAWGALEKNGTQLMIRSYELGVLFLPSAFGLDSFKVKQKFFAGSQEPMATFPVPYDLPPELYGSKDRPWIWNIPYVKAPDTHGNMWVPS
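Signal: AlphaScreen proximity between streptavidin donor and anti-FITC acceptor beads on intact substrate. Reaction: Tdp1 1 nM, substrate 15 nM final, 5 min RT after 15 min compound preincubation.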
DT40 TDP1 no CPT – qHTS for Inhibitors of human tyrosyl-DNA phosphodiesterase 1 (TDP1): qHTS in cells in absence of CPT | DT40 Tdp1-/- hTDP1 cells, no CPT, ATP luminescence, 48 h | Potency, µM (highest dose often 46.2 µM), for inactives: at the highest dose activity change, negative = growth inhibition, most hits filed as inhibitors | 420,000 tested, 15% active | AID 686978, 2013; note: potency is the fitted concentration of half-maximal effect; % is set by controls: 0 for no effect and ±100 for the full control effect; nearly all actives have a fitted effect of over 55% in size
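Growth of hTDP1-complemented DT40 Tdp1-knockout cells is measured by ATP luminescence after at least 48 hr compound exposure at 37 °C, with DMSO substituting for the 20 nM CPT used in the parallel screen.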
* marks the source's active call; other numbers are inactive results; ? = inconclusive; . = no result given; [ ] = dose if it differs, or a comment. Unless noted, calls come from the whole dose curve; as a rule, active = well fitted curve in the direction sought with a large enough effect; inconclusive = small, poorly fitted or top-dose-only effect, or another doubt; inactive = no such curve, though single readings can be large; an effect the other way counts as inactive or inconclusive.

SMILES	DT40 TDP1 CPT	HepG2 tox	TGFb SMAD3 inh	IL-1B inflam inh	TDP1 block	DT40 TDP1 no CPT
Cc1c(C(=O)NC2CC2)oc2ccc(S(=O)(=O)N3CCCCCC3)cc12	?	-17.4%	3.8%	7.1	2.0%	?
O=[N+]([O-])c1ccc(N2N=C(c3ccco3)CC2c2ccccc2)cc1 (centres undefined)	?	-1.4%	-2.5%	-55.1*	3.9%	?
O=C(Nc1ccc(-n2cccn2)cc1)C1CCCCN1Cc1cccc2cccnc12 (centres undefined)	?	-19.0%	?	-50.3*	2.2%	?
Oc1c(C=C2N=c3ccccc3=N2)sc(=S)n1-c1ccc(F)cc1	?	-2.1%	4.7%	-3.4	8.1%	?
Cc1ccccc1/C(N)=N/OC(=O)N1c2ccccc2Sc2ccccc21	11.2µM*	-87.8%	0.3%	-6.9	8.6%	12.6µM*
COc1ccc(CN2C(=O)C(CC(=O)NCCCCc3ccccc3)CC(C(=O)N(C(C)C)C(C)C)=C2C)cc1 (centres undefined)	13µM*	-15.3%	?	-27.5	.	11.6µM*
O=C(NC1CC2CCC(C1)N2Cc1nnnn1Cc1ccco1)NC12CC3CC(CC(C3)C1)C2 (centres undefined)	20.6µM*	-26.9%	?	31.0	2.4%	18.4µM*
CC(=O)c1cc2c(s1)-c1cc(F)ccc1OC2	3.6%	-44.2%	7.08µM*	-7.8	1.3%	-13.2%
CC(C)C[C@@H](CC(=O)N[C@H](CC(=O)N[C@@H]1CCNC[C@H]1C(=O)N[C@H](CC(=O)N[C@@H](CCC(=O)O)CC(=O)O)Cc1c[nH]c2ccccc12)C(C)C)NC(=O)[C@@H]1CCCC[C@H]1N	.	.	.	.	1.9%	.
c1ccc(CNc2ncnc3nc(N4CCOCC4)[nH]c23)cc1	?	-3.3%	-2.8%	.	0.2%	-17.4%
Cc1cc(/C=C(\C#N)C(=O)Nc2ccc(F)cc2)c(C)n1-c1ccc(N2CCOCC2)c([N+](=O)[O-])c1	8.2µM*	-22.9%	-19.8%	-12.8	9.8%	11.6µM*
Cc1nc(C(=O)Nc2cc(Cl)ccc2Cl)nn1-c1cc(OC(C)C)c(Cl)cc1Cl	16.4µM*	5.6%	11.9%	12.2	-3.9%	11.6µM*
CCCc1[nH]nc2c1C(c1ccsc1)C(C#N)=C(N)O2 (centres undefined)	16.4µM*	26.5%	-22.7%	-228.2*	7.6%	?
Cc1ccc(C(=O)N2c3ccccc3N(Cc3ccccc3)C(=O)C2(C)C)cc1	14.6µM*	-30.1%	?	-67.8*	.	20µM*
COc1ccc(-c2cc(C(F)F)n3ncc(C(=O)NCCCN4CCCC4=O)c3n2)cc1	?	-17.7%	-24.6%	-25.0	-3.3%	16.4µM*
Cn1c(=O)c2c(ncn2CC(=O)Nc2ccc3c(c2)OCO3)n(C)c1=O	-13.1%	8.7%	2.6%	-1.6	.	-6.5%
Clc1cccc(N/N=C(\Cc2nc3ccccc3[nH]2)c2ccccc2)c1	?	-90.1%	?	-104.0*	5.3%	?
C[C@H](CO)N1C[C@H](C)[C@@H](CN(C)Cc2ccc3c(c2)OCO3)Oc2c(NC(=O)Cc3ccccc3)cccc2C1=O	23.1µM*	-0.1%	?	-18.3	6.0%	20.6µM*
COC(=O)[C@@]12C[C@@H](CC(=O)N3CCCCC3)C(=O)N(Cc3ccco3)C1=CCC(C)(C)C2	23.1µM*	.	.	-1.5	.	?
COc1ccc(Cl)cc1NC(=O)CN(c1ccccc1)S(=O)(=O)N(C)C	29.1µM*	7.1%	-33.5%	-9.7	2.0%	18.4µM*
CC(=O)ON(C(C)=O)c1ccc(/C=C2/C=Cc3ccccc32)cc1	?	-57.7%	-21.0%	.	.	?
Cc1cc(C)c(C2=CC(=O)C[C@H](c3ccc4c(c3)OCO4)C2)c(C)c1	18.4µM*	-39.0%	?	8.2	0.6%	?
O=C(CCN1C(=O)C2CCCCC2C1=O)Nc1nc(-c2ccc(F)c(F)c2)cs1 (centres undefined)	?	-6.6%	-16.1%	?	1.2%	18.4µM*
O=C(Nc1ccc([N+](=O)[O-])cn1)c1cc(-c2cccc(Br)c2)nc2ccccc12	?	-4.0%	17.9%	0.0	-2.7%	-18.4%
Cc1ccc(CN2C(=O)C(F)(F)Oc3ccccc32)cc1	11.0%	16.8%	20.0%	15.9	.	1.3%
SMILES	DT40 TDP1 CPT	HepG2 tox	TGFb SMAD3 inh	IL-1B inflam inh	TDP1 block	DT40 TDP1 no CPT
CCCCS/C(=C(/C#N)C(N)=O)c1cc2c([nH]1)CCCC2	20.6µM*	-12.7%	0.0%	-66.2*	13.5%	?
COC(=O)c1ccc(NC(=O)CCN2CCOCC2)cc1	2.0%	6.4%	2.4%	-0.2	3.3%	28.2%
Cc1ccc(OCc2nnc(SCC(=O)c3cccs3)n2-c2ccccc2)cc1C	?	-1.5%	-29.9%	-17.4	0.0%	?
O=C(C[n+]1ccccc1)NNc1ccccc1	-0.5%	-12.2%	?	10.0	0.0%	-15.5%
COc1ccccc1-c1ccnc(-n2ncc(C(=O)NCc3ccncc3)c2C)n1	-9.1%[9.04 µM]	.	.	.	.	-27.5%
O=C(Cn1cc(SCc2c(F)cccc2Cl)c2ccccc21)N1CCCC1	?	-20.6%	0.0%	.	-5.1%	7.31µM*
COc1ccccc1CNC(=O)C1CC(c2cccc([N+](=O)[O-])c2)=NO1 (centres undefined)	16.4µM*	-5.4%	-20.3%	12.1	3.9%	23.1µM*
CCOC(=O)c1[nH]c(C)c(C(=O)Nc2ccc(F)cc2)c1C	-11.2%	-0.1%	0.5%	-5.3	-1.3%	1.0%
Cc1cc(C)cc(NC(=O)Cc2noc3ccccc23)c1	-19.1%	-17.0%	-12.2%	.	5.2%	-9.9%
Cc1ccccc1OCCSc1nc2ccccc2n1CCC(=O)O	-1.2%	-14.0%	-22.9%	1.3	.	-10.5%
CC(C(=O)NC1C=CS(=O)(=O)C1)N1C(=O)/C(=C/c2cccc(Cl)c2)SC1=S (centres undefined)	16.4µM*	-14.8%	-17.5%	-67.8*	8.8%	-15.9%

Compound activity from PubChem BioAssay.
